Reference: the supplement of paper PMC10849652
Targets with a hit are over-represented here; the source holds about 7,900 in all. About 0.6% of all pairs of compound and target were hits.

Tests used:
Test in all cases: log2 fold change, soluble protein after heating vs DMSO (PISA); higher = thermal stabilisation; K562 cells, 10 uM, 30 min; active = over 0.2 and 3.5 SD of the protein, either way, in both replicates (recomputed)
[1] = compound: CN1CCN(CCOc2cc(OC3CCOCC3)c3c(Nc4c(Cl)ccc5c4OCO5)ncnc3c2)CC1 [saracatinib]
Outline: (§1)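 Soluble protein was defined as the supernatant after 21,000xg for 90 min. It came from K562 cells at 2×10^6 cells/mL given 10 μM compound for 30 min, heated in aliquots for 3 min across 48°C-58°C, pooled, and extracted in PBS with 0.5% NP-40 at 4°C, and was quantified by TMTpro 16plex LC-MS/MS with equalised channel sums. Thermal stability against control samples, from duplicates, is reported as log2 fold change.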

[2] = compound: CN1CCN(c2nc(C3=C(c4c[nH]c5ccccc45)C(=O)NC3=O)c3ccccc3n2)CC1 [sotrastaurin]
Outline: as §1

[3] = compound: CN1CC[C@H](c2c(O)cc(O)c3c(=O)cc(-c4ccccc4Cl)oc23)[C@H](O)C1 [alvocidib]
Outline: as §1

[4] = compound: CN1CCc2c(c3ccccc3n2Cc2ccc(C(=O)NO)cc2)C1 [Tubastatin A]
Outline: as §1

[5] = compound: CNC(=O)C1=CC=CC=C1NC2=NC(=NC=C2Cl)NC3=C(C=C(C=C3)N4CCOCC4)OC
Outline: as §1

[6] = compound: CNC(=O)c1ccc(Nc2ncc(C(F)(F)F)c(NCc3nccnc3N(C)S(C)(=O)=O)n2)cc1 [defactinib]
Outline: as §1

[7] = compound: CNc1nc(-c2ccc3c(N)n[nH]c3c2)cc(N2C[C@@H](C(=O)NC3CCCCC3)CC[C@H]2C)n1
Outline: as §1

[8] = compound: COC(=O)[C@H](CCSC)NC(=O)C1=C(C=C(C=C1)NC[C@H](CS)N)C2=CC=CC=C2
Outline: as §1

[9] = compound: CNCc1ccc(-c2[nH]c3cc(F)cc4c3c2CCNC4=O)cc1 [rucaparib]
Outline: as §1

[10] = compound: COC(=O)N[C@@H](C)CNc1nccc(-c2cn(C(C)C)nc2-c2cc(Cl)cc(NS(C)(=O)=O)c2F)n1 [encorafenib]
Outline: as §1

Measured: log2 fold change

EDEM2 (UniProt Q9BV94)
Chain of UniProt Q9BV94 (Q9BV94 whole entry, looked up): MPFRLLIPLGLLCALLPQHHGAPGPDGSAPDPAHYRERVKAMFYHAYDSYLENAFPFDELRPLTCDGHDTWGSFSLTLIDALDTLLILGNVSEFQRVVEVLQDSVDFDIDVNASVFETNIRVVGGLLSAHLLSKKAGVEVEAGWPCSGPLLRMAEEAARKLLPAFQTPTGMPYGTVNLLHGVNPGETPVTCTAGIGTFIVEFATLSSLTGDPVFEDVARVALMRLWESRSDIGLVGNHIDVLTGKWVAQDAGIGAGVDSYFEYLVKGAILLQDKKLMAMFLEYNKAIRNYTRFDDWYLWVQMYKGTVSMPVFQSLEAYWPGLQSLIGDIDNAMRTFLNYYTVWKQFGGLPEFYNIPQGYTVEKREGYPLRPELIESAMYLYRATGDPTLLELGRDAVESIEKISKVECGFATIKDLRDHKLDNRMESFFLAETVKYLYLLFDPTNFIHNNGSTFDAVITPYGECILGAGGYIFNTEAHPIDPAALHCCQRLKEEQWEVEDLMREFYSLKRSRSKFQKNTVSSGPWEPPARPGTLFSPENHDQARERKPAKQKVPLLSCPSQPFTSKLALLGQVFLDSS
inactive: [1] -0.23 | [2] -0.05 | [3] -0.028 | [4] 0.022 | [5] -0.016 | [6] 0.036 | [7] 0.079 | [8] 0.105

FAM50A (UniProt Q14320)
Chain of UniProt Q14320 (Q14320 whole entry, looked up): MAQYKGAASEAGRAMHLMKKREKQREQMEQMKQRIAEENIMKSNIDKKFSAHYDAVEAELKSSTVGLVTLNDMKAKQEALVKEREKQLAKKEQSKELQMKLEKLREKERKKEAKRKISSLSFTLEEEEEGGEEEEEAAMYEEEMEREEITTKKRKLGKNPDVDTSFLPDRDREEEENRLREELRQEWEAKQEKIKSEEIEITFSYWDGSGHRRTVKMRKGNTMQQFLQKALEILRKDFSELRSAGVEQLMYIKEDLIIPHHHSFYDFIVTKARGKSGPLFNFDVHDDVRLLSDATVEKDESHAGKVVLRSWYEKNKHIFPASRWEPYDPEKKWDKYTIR
inactive: [1] 0.11 | [2] -0.119 | [3] -0.064 | [4] 0.029 | [5] 0.056 | [6] -0.203 | [9] -0.027 | [7] 0.08 | [10] 0.055 | [8] -0.023

EMD (UniProt P50402)
Chain of UniProt P50402 (P50402 whole entry, looked up): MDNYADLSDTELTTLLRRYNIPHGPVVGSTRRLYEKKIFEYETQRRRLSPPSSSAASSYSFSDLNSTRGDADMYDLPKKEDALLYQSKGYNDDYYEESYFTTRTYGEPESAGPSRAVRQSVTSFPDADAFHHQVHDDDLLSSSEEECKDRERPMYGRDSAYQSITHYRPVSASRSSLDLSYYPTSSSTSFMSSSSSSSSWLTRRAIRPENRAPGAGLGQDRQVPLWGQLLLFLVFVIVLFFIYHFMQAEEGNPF
inactive: [1] 0.011 | [2] 0.063 | [3] -0.043 | [4] -0.028 | [5] -0.046 | [6] -0.027 | [9] 0.008 | [7] -0.064 | [10] -0.056 | [8] 0.032

EDC4 (UniProt Q6P2E9)
Chain of UniProt Q6P2E9 (Q6P2E9 whole entry, looked up): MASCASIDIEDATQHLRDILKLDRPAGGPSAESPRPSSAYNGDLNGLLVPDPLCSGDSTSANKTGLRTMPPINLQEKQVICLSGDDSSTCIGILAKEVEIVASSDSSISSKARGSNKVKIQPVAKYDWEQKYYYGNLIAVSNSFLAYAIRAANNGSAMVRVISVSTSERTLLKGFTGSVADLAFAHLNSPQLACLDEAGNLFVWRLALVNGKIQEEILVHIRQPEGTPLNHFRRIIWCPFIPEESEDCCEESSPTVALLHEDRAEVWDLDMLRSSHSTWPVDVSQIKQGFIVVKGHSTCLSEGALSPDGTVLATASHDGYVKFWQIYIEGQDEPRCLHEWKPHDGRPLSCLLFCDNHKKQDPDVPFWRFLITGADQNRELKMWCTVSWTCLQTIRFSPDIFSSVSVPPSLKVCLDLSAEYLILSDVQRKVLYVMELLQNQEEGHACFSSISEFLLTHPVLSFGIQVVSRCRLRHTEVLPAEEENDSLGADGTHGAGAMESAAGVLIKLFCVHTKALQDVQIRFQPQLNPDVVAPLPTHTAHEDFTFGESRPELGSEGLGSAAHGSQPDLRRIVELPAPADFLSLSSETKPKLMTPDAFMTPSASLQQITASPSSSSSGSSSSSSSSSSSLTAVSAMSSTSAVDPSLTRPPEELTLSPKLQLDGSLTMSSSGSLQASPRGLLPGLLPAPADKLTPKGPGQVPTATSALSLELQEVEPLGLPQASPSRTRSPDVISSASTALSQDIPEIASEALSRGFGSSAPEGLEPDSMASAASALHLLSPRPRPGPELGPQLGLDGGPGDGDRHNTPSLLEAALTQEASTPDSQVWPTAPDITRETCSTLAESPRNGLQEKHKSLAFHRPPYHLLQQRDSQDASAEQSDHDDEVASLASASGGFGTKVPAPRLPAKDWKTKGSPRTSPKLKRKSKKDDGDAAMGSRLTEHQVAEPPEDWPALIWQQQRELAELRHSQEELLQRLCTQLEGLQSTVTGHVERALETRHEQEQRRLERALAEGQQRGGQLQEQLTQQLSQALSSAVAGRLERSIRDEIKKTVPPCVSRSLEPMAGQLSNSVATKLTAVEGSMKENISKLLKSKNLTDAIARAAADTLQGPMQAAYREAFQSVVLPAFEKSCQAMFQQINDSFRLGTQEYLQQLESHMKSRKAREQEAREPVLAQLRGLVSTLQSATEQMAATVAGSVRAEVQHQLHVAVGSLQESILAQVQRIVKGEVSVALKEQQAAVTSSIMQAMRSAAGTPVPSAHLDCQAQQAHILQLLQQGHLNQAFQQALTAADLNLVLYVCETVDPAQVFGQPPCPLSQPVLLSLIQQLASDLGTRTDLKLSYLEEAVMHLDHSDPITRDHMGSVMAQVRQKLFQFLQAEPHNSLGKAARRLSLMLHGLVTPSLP
inactive: [1] -0.023 | [2] -0.109 | [3] -0.167 | [4] 0.016 | [5] -0.163 | [6] -0.148 | [9] -0.012 | [7] -0.099 | [10] 0.113 | [8] 0.005

CTSL (UniProt P07711)
Chain of UniProt P07711 (P07711 whole entry, looked up): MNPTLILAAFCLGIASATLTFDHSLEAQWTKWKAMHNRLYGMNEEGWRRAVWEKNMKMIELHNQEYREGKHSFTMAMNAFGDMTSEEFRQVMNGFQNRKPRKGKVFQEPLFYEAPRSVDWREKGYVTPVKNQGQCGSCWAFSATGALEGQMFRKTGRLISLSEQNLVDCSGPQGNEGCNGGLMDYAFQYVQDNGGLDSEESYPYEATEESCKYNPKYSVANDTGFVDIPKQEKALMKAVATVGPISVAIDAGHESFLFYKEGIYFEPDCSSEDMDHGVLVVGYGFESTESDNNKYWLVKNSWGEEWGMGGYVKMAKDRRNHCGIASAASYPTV
inactive: [1] 0.113 | [2] 0.05 | [3] 0.085 | [4] 0.038 | [5] 0.024 | [6] 0.032 | [9] 0.049 | [7] 0.018 | [10] -0.008 | [8] 0.02

E2F4 (UniProt Q16254)
Chain of UniProt Q16254 (Q16254 whole entry, looked up): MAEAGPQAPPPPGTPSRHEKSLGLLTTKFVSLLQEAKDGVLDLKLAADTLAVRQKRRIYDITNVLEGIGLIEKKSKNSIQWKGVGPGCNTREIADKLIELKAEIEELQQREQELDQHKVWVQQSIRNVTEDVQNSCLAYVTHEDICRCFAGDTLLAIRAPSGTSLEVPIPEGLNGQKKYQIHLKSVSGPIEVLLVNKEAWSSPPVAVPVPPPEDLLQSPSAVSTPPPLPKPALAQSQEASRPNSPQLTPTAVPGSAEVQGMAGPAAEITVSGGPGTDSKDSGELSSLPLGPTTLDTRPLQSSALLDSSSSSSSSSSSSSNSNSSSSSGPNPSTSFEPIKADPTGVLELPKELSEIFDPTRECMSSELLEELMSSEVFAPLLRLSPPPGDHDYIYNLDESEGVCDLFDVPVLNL
inactive: [1] -0.012 | [2] -0.056 | [3] -0.134 | [4] 0.028 | [5] -0.045 | [6] -0.122 | [9] -0.025 | [7] -0.02 | [10] -0.002 | [8] -0.042

DNAAF2 (UniProt Q9NVR5)
Chain of UniProt Q9NVR5 (Q9NVR5 whole entry, looked up): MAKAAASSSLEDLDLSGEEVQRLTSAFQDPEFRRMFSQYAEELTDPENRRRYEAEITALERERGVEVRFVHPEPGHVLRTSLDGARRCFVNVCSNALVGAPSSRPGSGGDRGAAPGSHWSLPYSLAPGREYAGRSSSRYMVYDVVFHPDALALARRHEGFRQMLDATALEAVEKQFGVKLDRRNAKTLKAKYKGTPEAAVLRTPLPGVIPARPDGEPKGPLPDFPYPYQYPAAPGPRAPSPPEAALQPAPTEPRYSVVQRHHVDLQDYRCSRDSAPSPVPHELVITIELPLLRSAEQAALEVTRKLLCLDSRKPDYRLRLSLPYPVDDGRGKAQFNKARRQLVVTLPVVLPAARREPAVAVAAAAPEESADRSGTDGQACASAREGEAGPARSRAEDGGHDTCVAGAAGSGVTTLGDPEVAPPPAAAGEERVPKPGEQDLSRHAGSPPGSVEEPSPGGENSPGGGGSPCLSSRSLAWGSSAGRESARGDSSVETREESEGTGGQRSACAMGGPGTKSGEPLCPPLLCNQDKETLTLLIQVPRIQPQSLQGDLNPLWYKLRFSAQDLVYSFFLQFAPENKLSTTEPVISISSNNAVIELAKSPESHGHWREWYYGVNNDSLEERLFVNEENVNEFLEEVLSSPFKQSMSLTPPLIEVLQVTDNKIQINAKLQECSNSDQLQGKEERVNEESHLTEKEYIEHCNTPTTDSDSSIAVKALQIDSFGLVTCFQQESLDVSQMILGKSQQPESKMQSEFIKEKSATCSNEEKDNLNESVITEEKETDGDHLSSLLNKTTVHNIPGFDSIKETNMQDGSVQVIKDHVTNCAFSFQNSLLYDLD
inactive: [1] 0.048 | [2] 0 | [3] -0.065 | [4] -0.042 | [5] 0.01 | [6] -0.142 | [9] 0.031 | [7] -0.033 | [10] 0.026 | [8] 0.043

DHRS7B (UniProt Q6IAN0)
Chain of UniProt Q6IAN0 (Q6IAN0 whole entry, looked up): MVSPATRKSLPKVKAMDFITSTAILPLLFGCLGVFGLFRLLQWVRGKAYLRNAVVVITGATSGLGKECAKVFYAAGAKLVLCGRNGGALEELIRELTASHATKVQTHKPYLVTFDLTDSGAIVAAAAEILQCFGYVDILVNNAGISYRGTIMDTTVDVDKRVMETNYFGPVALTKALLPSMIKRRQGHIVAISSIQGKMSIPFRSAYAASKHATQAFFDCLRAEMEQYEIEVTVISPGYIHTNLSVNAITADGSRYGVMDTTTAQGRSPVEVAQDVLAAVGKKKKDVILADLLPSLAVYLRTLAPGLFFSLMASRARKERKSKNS
inactive: [1] -0.003 | [2] 0.148 | [3] -0.18 | [4] -0.019 | [5] 0.051 | [6] -0.067 | [9] 0.029 | [7] 0.071 | [10] -0.008 | [8] -0.016

DHRS1 (UniProt Q96LJ7)
inactive: [1] -0.074 | [2] 0.153 | [3] -0.018 | [4] 0.022 | [5] 0.375 | [6] -0.007 | [9] 0.031 | [7] 0.392 | [10] -0.116 | [8] -0.116

ELF1 (UniProt P32519)
inactive: [1] 0.02 | [2] -0.027 | [3] -0.101 | [4] 0.075 | [5] 0.013 | [9] -0.301 | [7] -0.03 | [10] 0.018

DNAH11 (UniProt Q96DT5)
inactive: [1] 0.301 | [2] 0.317 | [3] 0.517 | [4] -0.083 | [5] -0.043 | [6] -0.11 | [9] 0.162 | [7] 0.061 | [10] 0.152 | [8] 0.049

FADS1, A0A0A0MR51
inactive: [1] 0.013 | [2] -0.061 | [3] -0.086 | [4] 0.15 | [5] 0.112 | [6] -0.022 | [9] 0.005 | [7] 0.027 | [10] 0.004 | [8] 0

DMXL1 (UniProt Q9Y485)
inactive: [1] 0.014 | [2] 0.001 | [3] -0.068 | [4] -0.011 | [5] -0.065 | [6] -0.035 | [9] 0.076 | [7] -0.017 | [10] 0.043 | [8] -0.047

FAM118A (UniProt Q9NWS6)
Chain of UniProt Q9NWS6 (Q9NWS6 whole entry, looked up): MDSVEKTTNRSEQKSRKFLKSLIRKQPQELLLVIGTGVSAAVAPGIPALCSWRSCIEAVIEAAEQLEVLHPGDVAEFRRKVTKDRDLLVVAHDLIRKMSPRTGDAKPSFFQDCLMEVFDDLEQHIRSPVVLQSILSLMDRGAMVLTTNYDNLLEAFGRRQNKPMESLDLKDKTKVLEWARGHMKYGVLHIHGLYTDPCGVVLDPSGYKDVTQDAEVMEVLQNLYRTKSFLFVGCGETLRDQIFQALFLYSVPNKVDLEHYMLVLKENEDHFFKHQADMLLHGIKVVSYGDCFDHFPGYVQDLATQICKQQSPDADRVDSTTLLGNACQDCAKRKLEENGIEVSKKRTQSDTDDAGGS
inactive: [1] -0.138 | [2] -0.135 | [3] -0.168 | [4] 0.029 | [6] -0.179 | [9] 0.29 | [7] 0.068 | [10] -0.172 | [8] -0.079
